Source: PubChem
HCV inhibitor: qHTS Assay for Inhibitors of Hepatitis C Virus (HCV); 340,000 tested, 3.4% active; Potency, µM (titrated, usually from 41.8 µM), inactives show top-dose activity change, negative = inhibition, actives largely listed as inhibitors; Huh7.5.1 HCVcc-Cre infection, luciferase reporter, 44 h; note: potency is the fitted concentration of half-maximal effect; % is set by controls: 0 for no effect and ±100 for the full control effect
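After 44 h co-culture of compound, cells and HCVcc-Cre (~0.5 moi), substrate is added for 15 min at room temperature and luciferase measured over 15 sec. Cells were seeded at 1,000/well and pre-cultured 4 h.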
Pf growth 96h: Primary qHTS for delayed death inhibitors of the malarial parasite plastid, 96 hour incubation. P. falciparum luciferase reporter growth, 96 h. Potency, µM (top dose mostly 28.7 µM), without a hit: at the highest dose activity change, negative = inhibition, usual class: inhibitors. 320,000 tested, 6.9% active; note: potency is the fitted concentration of half-maximal effect; % is set by controls: 0 for no effect and ±100 for the full control effect
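P. falciparum expressing integrated firefly luciferase grown in erythrocytes (2% hematocrit, 0.05% parasitemia final) with compounds for 96 hours at 37 C, 5% CO2. Growth inhibition read as loss of luminescence after adding luciferase detection reagent.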
Pf growth 48h: Primary qHTS for delayed death inhibitors of the malarial parasite plastid, 48 hour incubation | 310,000 tested, 5.9% active | P. falciparum luciferase growth in erythrocytes, 48 h | Potency, µM (series often up to 28.7 µM), inactives show at the highest dose activity change, negative = inhibition, hits mostly inhibitors; note: potency is the fitted concentration of half-maximal effect; % is set by controls: 0 for no effect and ±100 for the full control effect
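Here the parasites carry a stable luciferase gene and grow inside erythrocytes in Albumax-based RPMI medium with compound for one erythrocytic cycle. Activity is scored as loss of luminescent signal.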
Sm TGR block: qHTS Assay for the Inhibitors of Schistosoma Mansoni Peroxiredoxins; Schistosoma mansoni thioredoxin glutathione reductase (TGR), Q962Y6; 360,000 tested, 3% active; Potency, µM (highest dose often 114 µM), inactives show top-dose activity change, negative = inhibition, most hits filed as inhibitors; purified TGR, DTNB reduction, TNB absorbance 405 nm; note: potency is the fitted concentration of half-maximal effect; % is set by controls: 0 for no effect and ±100 for the full control effect; nearly all actives have a fitted effect of over 60% in size
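First, TGR (20 nM dispensed) and NADPH were mixed with compound. Second, a 15 min room-temperature incubation followed. Third, further NADPH and then DTNB were added to start the reaction. Finally, TNB absorbance was monitored kinetically.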
HCMV inh: qHTS Assay for inhibitors of the human cytomegalovirus (HCMV); HFF cells, HCMV-luciferase reporter, 72 h; active compounds read low; activity change, negative = inhibition, % at 57.5 µM; 410,000 tested, 4.5% active; AID 1259415, 2018; in the data active = activity change below about -60%; inconclusive = no clear call, values can overlap the other calls; inactive = above about -39%; note: % is set by controls: 0 for no effect and ±100 for the full control effect
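Two-dose cell screen: HFF monolayers treated with compounds and infected with luciferase-expressing HCMV at 1 PFU/cell, 72 h at 37C, then lysed for luciferase measurement.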
SARS PLpro yeast: qHTS of Yeast-based Assay for SARS-CoV PLP. S. cerevisiae expressing SARS-CoV PLpro, growth rescue. Potency, µM (titrated, usually from 32.9 µM), without a hit: top-dose activity, positive = growth rescue, hits mostly activators. 330,000 tested, 0.19% active. AID 485353, 2010; calls by dose curve; note: potency is the fitted concentration of half-maximal effect; 0% is about no effect; nearly all actives have a fitted effect of over 55% in size
* marks the source's active call; other numbers are inactive results; ? = inconclusive; · = no result shown; ! = a repeat was not active; [ ] = remark or other dose. An excerpt weighted towards active compounds, which were near 15% of everything screened. Unless noted, calls come from the whole dose curve; as a rule, active = well fitted curve in the direction sought with a large enough effect; inconclusive = small, poorly fitted or top-dose-only effect, or another doubt; inactive = no such curve, though single readings can be large; an effect the other way counts as inactive or inconclusive.

SMILES	HCV inhibitor	Pf growth 96h	Pf growth 48h	Sm TGR block	HCMV inh	SARS PLpro yeast
CCn1c(C)nnc1SCC(=O)Nc1ccccc1OC	0%	?	39%	4%	6	4%
COc1ccc(S(=O)(=O)N2CCOCC2)cc1NC(=O)c1ccc(-n2nc(C)cc2C)cc1	-27%	?	10µM*	11%	0	0%
COC(=O)c1ccc(NC(=O)CSc2nncn2-c2ccccn2)cc1	5%	-12%	39%	-27%	-72*	0%
Nc1cc(N)nc(SCC(=O)NNC(=O)Cc2ccccc2)n1	27%	21%	0%	8%	36	4%
O=C(c1ccc(-c2cc(O)c3ncccc3c2)cc1)N1CCNCC1	·	9.3µM*	9.3µM*	-8%	-35	-2%
CC(=O)Nc1cccc(-c2cnc(N)c(C(=O)c3cccnc3)n2)c1	11µM*	·	·	·	·	1%
O=C(Nc1cccnc1)c1ccc([N+](=O)[O-])s1	?	?	5.2µM*	-35%	-84*	-12%
CCN(CC)C(=O)[C@H]1CC(CC(=O)NCc2cccc(C(F)(F)F)c2)C(=O)N2CCc3c([nH]c4ccc(OC)cc34)[C@]12C (stereo partly specified)	?	·	·	·	-19	-4%
O=C(NCC(=O)N1CCc2ccccc2C1)c1ccccc1Cl	-16%	76%	15%[0.00184 µM]	6%	108	-2%
Cc1ncc(CO)c(/C=N/NC(=O)c2ccoc2C)c1O	?	-6%	?	-7%	-11	2%
Cn1c(=O)c2c(ncn2CC(O)CNc2ccc(F)cc2)n(C)c1=O (stereo unspecified)	-22%	-15%	?	-1%	11	0%
COc1cc(OC)cc(C(=O)NC(=S)Nc2ccc(Cl)c(C(=O)O)c2)c1	21%	8%	1%	22µM*	21	3%
CN(C)c1cccc(C(=O)Nc2ccc(-c3nc4ccccc4s3)cc2)c1	·	·	·	-3%	43	·
CCOc1cccc(C(=O)Nc2c(C(=O)c3ccc(OC)cc3)oc3ccccc23)c1	·	·	·	0%	?	·
COc1ccc(CCNC(=O)c2ccc(CNc3nc(=S)[nH]c4ccccc34)cc2)cc1OC	10µM*	-6%	?	6%	-18	-1%
CCOc1ccc(OCC)c(Nc2ccc3cc(S(=O)(=O)N4CCCC4)ccc3n2)c1	·	·	·	2%	-19	·
CCOC(=O)N=Nc1c(O)n(CC(=O)OC)c2ccccc12	6%	16%	24%	9%	14	-2%
Cc1cc(C)c(Cn2c(=O)n(CCCCCC(=O)NCc3ccc4c(c3)OCO4)c(=O)c3sccc32)c(C)c1	·	·	·	22%	32	·
COc1cc(C(=O)c2ccccc2)c(OC)cc1C(=O)Nc1ccc(O)cc1	?	6%	-26%	-2%[57.1 µM]	-27	-2%
O=C(c1nnsc1S(=O)c1ccc(Cl)cc1)N1CCOCC1 (stereo unspecified)	?	-6%	17µM*	2.5µM*	-98*	-24%
C=CCNC(=S)/N=c1/ccccn1CC	25%	-3%	6%	?	-98*	-2%
COC(=O)CN1C(=O)N/C(=C/c2ccc(C)o2)C1=O	-2%	10µM*	-1%	28µM*	-4	1%
CC(=O)Nc1nonc1-c1nnc(SCC(=O)Nc2cccc(F)c2)n1-c1ccccc1	·	·	·	0%	-15	·
COc1ccc(-n2c(C)nc3c(cnn3-c3ccc(Cl)cc3)c2=O)cc1	?	23%	-13%	10%	-77*	-13%
Cn1c(=O)[nH]c(=O)c2c1nc(SCC(=O)Nc1ccccc1)n2Cc1ccccc1	11µM*	9.3µM*	12µM*	7%	25	1%
SMILES	HCV inhibitor	Pf growth 96h	Pf growth 48h	Sm TGR block	HCMV inh	SARS PLpro yeast
CN1CCN(c2nc3ccccc3nc2C(C#N)C(=O)OC2CCCCC2)CC1 (stereo unspecified)	-26%	?	?	-2%	13	15%
Cc1ccc(-n2c(-c3ccco3)nc3c(cnn3-c3ccccc3C)c2=O)cc1	9%	-9%	·	-9%	-61*!	0%
CCOC(=O)c1ccccc1NC(=O)C1CC(=O)N(C2CCCC2)C1 (stereo unspecified)	20%	·	·	·	-26	·
Cc1cccc(C(=O)NCC(c2ccco2)S(=O)(=O)c2cccs2)c1 (stereo unspecified)	·	·	·	7.1µM*	7	·
CCOc1ccc(CN(CCO)CCO)cc1C(=O)OC	7%	2.1µM*	8%	3%	30	3%
O=c1c2cc(NC(=S)NCCCN3CCC(Cc4ccccc4)CC3)ccc2nc2n1CCCCC2	?	?	?	?	-96*	-3%
O=C(c1cc(-c2ccccc2)on1)N1CCN(C(=O)c2ccco2)CC1	17%	1%	33%	-29%	-26	-3%
CCCNC(=O)Cn1c(-c2ccc(F)cc2)cc(C(=O)OCC)c1C	1%	-28%	-13%	4%	2	-5%
COc1cccc(C(=O)CN2CCN(S(=O)(=O)c3ccc(Br)cc3)CC2)c1	20%	53%	-2%	14µM*	·	4%
OCc1ccccc1OCc1ccccc1	·	·	·	·	-9	·
CCOC(=O)CSc1nnc(CSc2nc(C)cc(C)n2)n1Cc1ccco1	4%	-19%	-7%	45µM*	19	2%
COc1ccc(OC)c(CCNC(=O)CS(=O)(=O)Cc2nc(-c3cccc(Cl)c3)oc2C)c1	·	·	·	33%	-13	·
O=C(CSc1ccc(Cl)cc1)NNC(=O)c1ccco1	6%	15µM*	15%	0%	8	-2%
O=C(Nc1ccc(C2CC2(Cl)Cl)cc1)c1ccccc1Br (stereo unspecified)	-1%	0.93µM*	65%	-7%	29	-81%
Cc1c(C(=O)Nc2ccc(F)c(Cl)c2)sc2nc3n(c(=O)c12)CCC3	·	·	·	4%	50	·
COc1ccc(N(CC(=O)N2CCN(C)CC2)S(=O)(=O)c2ccccc2)cc1	-3%	39%	14%	-1%	-17	1%
Clc1ccc(NCc2ccsc2)cc1	·	0%	37%	-17%	·	3%
O=C(Nc1ccc(Cl)c(Cl)c1)c1cc(S(=O)(=O)N2CCN(c3cccc(Cl)c3)CC2)ccc1F	·	·	·	6%	-3	·
CS(=O)(=O)N(Cc1ccccc1)c1ccc(C(=O)Nc2ccc(Cl)cc2)cc1	·	·	·	0%	-88*	·
